From PubChem BioAssay (NCATS)
Where “and” joins values, the source holds several entries; their conditions need not be identical. Equal values may be shown once. Results filed as inconclusive are left out. More than one record can exist for a structure, and the calls need not agree. Calls of active or inactive are those of the source. Calls come from the whole dose curve; as a rule, active = well fitted curve in the direction sought with a large enough effect; inconclusive = small, poorly fitted or top-dose-only effect, or another doubt; inactive = no such curve, though single readings can be large; an effect the other way counts as inactive or inconclusive.

Experiments:
CRL-7250 = normal cell line; assay: Cytotoxic Profiling of Annotated Libraries Using Quantitative High-Throughput Screening (AID 1296008); details: Five cell lines viability, CellTiter-Glo ATP luminescence, 48-72 h; max response: active compounds read low; note: nearly all actives have a fitted effect of over 60% in size
Procedure, shortened: (§1)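 Cytotoxicity was measured as CellTiter-Glo ATP luminescence, read after 10 min at room temperature. Compound treatment of the cells lasted 48 or 72 hr at 37 degrees Celsius in a qHTS format.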

HEK293 = assay: as above; details: Five cell lines viability, CellTiter-Glo ATP luminescence, 48-72 h; max response: active compounds read low
Procedure, shortened: as §1

HaCat [1] = assay: as above; details: Five cell lines viability, CellTiter-Glo ATP luminescence, 48-72 h; max response: active compounds read low
Procedure, shortened: as §1

NIH3T3 = assay: as above; details: Five cell lines viability, CellTiter-Glo ATP luminescence, 48-72 h; max response: active compounds read low
Procedure, shortened: as §1

KB-3-1 = assay: as above; details: Five cell lines viability, CellTiter-Glo ATP luminescence, 48-72 h; max response: active compounds read low
Procedure, shortened: as §1

MCC-13 = assay: qHTS assay to identify novel small-molecules to repurpose for Merkel cell carcinoma treatment (AID 1296009); details: MCC and control cell lines, CellTiter-Glo viability, 72 h; series mostly up to 46 µM; note: nearly all actives have a fitted effect of over 60% in size
Procedure, shortened: (§2)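 72 hr, 37 degree celsius; NPC 8-pt / MIPE 11-pt dose response; compound pinned in DMSO; CellTiter-Glo, 10 min RT, luminescence; normalized to no-cell and DMSO controls.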

MCC-26 = assay: as above; details: MCC and control cell lines, CellTiter-Glo viability, 72 h; series mostly up to 46 µM
Procedure, shortened: as §2

MKL-1 = assay: as above; details: MCC and control cell lines, CellTiter-Glo viability, 72 h; series mostly up to 46 µM
Procedure, shortened: as §2

WaGa = assay: as above; details: MCC and control cell lines, CellTiter-Glo viability, 72 h; series mostly up to 46 µM
Procedure, shortened: as §2

CASKI = assay: Primary qHTS to identify gynecologic anti-cancer compounds using libraries of approved drugs and bioactive compounds (AID 1345084); details: Gynecologic cancer cell panel viability, ATPlite luminescence, 48 h; series mostly up to 57.5 µM; note: nearly all actives have a fitted effect of over 55% in size
Procedure, shortened: (§3)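 Five-concentration response, 48 h; readout is ATP-driven luciferase luminescence.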

HeLa = assay: as above; details: Gynecologic cancer cell panel viability, ATPlite luminescence, 48 h; series mostly up to 57.5 µM
Procedure, shortened: as §3

JEG-3 = assay: as above; details: Gynecologic cancer cell panel viability, ATPlite luminescence, 48 h; series mostly up to 57.5 µM
Procedure, shortened: as §3

MKL-2 = assay: qHTS assay to identify novel small-molecules to repurpose for Merkel cell carcinoma treatment (AID 1296009); details: MCC and control cell lines, CellTiter-Glo viability, 72 h; series mostly up to 46 µM; note: nearly all actives have a fitted effect of over 60% in size
Procedure, shortened: as §2

UISO = assay: as above; details: MCC and control cell lines, CellTiter-Glo viability, 72 h; series mostly up to 46 µM
Procedure, shortened: as §2

C33A = assay: Primary qHTS to identify gynecologic anti-cancer compounds using libraries of approved drugs and bioactive compounds (AID 1345084); details: Gynecologic cancer cell panel viability, ATPlite luminescence, 48 h; series mostly up to 57.5 µM; note: nearly all actives have a fitted effect of over 55% in size
Procedure, shortened: as §3

Es-2 = assay: as above; details: Gynecologic cancer cell panel viability, ATPlite luminescence, 48 h; series mostly up to 57.5 µM
Procedure, shortened: as §3

Hek293T [2] = assay: as above; details: Gynecologic cancer cell panel viability, ATPlite luminescence, 48 h, control line for the selectivity index; series mostly up to 57.5 µM
Procedure, shortened: as §3

HACAT [3] = assay: qHTS assay to identify novel small-molecules to repurpose for Merkel cell carcinoma treatment (AID 1296009); details: MCC and control cell lines, CellTiter-Glo viability, 72 h; at 44.8 µM (top of the series) unless noted; note: nearly all actives have a fitted effect of over 60% in size
Procedure, shortened: as §2

HEK293T [4] = assay: as above; details: MCC and control cell lines, CellTiter-Glo viability, 72 h; series mostly up to 44.8 µM
Procedure, shortened: as §2
% is set by controls: 0 for no effect and ±100 for the full control effect; potency is the fitted concentration of half-maximal effect.

CNC(=O)Nc1ccc(-c2nc(N3CC4CCC(C3)O4)c3cnn(C4CCC5(CC4)OCCO5)c3n2)cc1
inactive: max response (HaCat [1]) -19.6%
active: Potency (CRL-7250) 0.0047 µM | Potency (HEK293) 0.0066 µM | Potency (NIH3T3) 0.0526 µM

Cc1cnc(Nc2ccc(CN3CCOCC3)cc2)nc1Nc1cccc(S(=O)(=O)NC(C)(C)C)c1
active: Potency (CRL-7250) 3.32 µM and 4.61 µM | Potency (HEK293) 3.66 µM | Potency (HaCat [1]) 2.64 µM and 2.31 µM | Potency (KB-3-1) 4.18 µM and 1.46 µM | Potency (MCC-13) 13.2 µM | Potency (MCC-26) 8.33 µM | Potency (MKL-1) 11.8 µM | Potency (WaGa) 10.5 µM | Potency (CASKI) 8.91 µM | Potency (HeLa) 1 µM | Potency (JEG-3) 17.8 µM

COc1ccc(C[C@@H](C)[C@@H](C)Cc2ccc(OC)c(OC)c2)cc1OC
active: Potency (CRL-7250) 3.32 µM | Potency (HEK293) 2.64 µM | Potency (KB-3-1) 2.96 µM | Potency (NIH3T3) 2.35 µM | Potency (MKL-2) 3.72 µM | Potency (UISO) 1.32 µM | Potency (WaGa) 0.833 µM
inactive: max response (HaCat [1]) 3.58%

Cc1cc(C(=O)NOCCO)c(Nc2ccc(I)cc2F)n(C)c1=O
active: Potency (CRL-7250) 0.743 µM
inactive: max response (HEK293) -3.43% | max response (HaCat [1]) -66.6% | max response (KB-3-1) -2.94% | Potency (MCC-26) | Potency (MKL-1) | Potency (MKL-2) | Potency (UISO) | Potency (WaGa)

CCCCC(=O)O[C@]1(C(=O)CO)[C@@H](C)C[C@H]2[C@@H]3CCC4=CC(=O)C=C[C@]4(C)[C@@]3(F)[C@@H](O)C[C@@]21C
inactive: outcome (CRL-7250) | max response (HEK293) 3.05% | outcome (KB-3-1) | max response (NIH3T3) -1.65% | Potency (MCC-13) | Potency (MCC-26) | Potency (MKL-1) | Potency (MKL-2) | Potency (UISO) | Potency (WaGa) | Potency (C33A) | Potency (CASKI) | Potency (Es-2) | Potency (HeLa) | Potency (Hek293T [2]) | Potency (JEG-3)

CCN(CC)CCCCNc1ncc2c(n1)N(C)C(=O)N(c1c(Cl)c(OC)cc(OC)c1Cl)C2
inactive: max response (KB-3-1) -30% | Potency (MCC-13) | Potency (MCC-26) | Potency (MKL-1) | Potency (WaGa)
active: Potency (CRL-7250) 14.8 µM | Potency (HEK293) 2.09 µM

COC1=C2C[C@@H](C)C[C@H](OC)[C@@H](O)[C@@H](C)C=C(C)[C@H](OC(N)=O)[C@@H](OC)C=CC=C(C)C(=O)NC(=CC1=O)C2=O
active: Potency (CRL-7250) 7.43 µM | Potency (HEK293) 4.69 µM | Potency (KB-3-1) 2.09 µM | Potency (NIH3T3) 9.35 µM | Potency (MKL-1) 11.8 µM | Potency (MKL-2) 8.33 µM | Potency (WaGa) 20.9 µM

OC[C@@H](O)[C@@H](O)[C@H](O)[C@@H](O)CO
inactive: max response (CRL-7250) 0.947% | outcome (HaCat [1]) | outcome (KB-3-1) | max response (NIH3T3) -2.12% | outcome (HACAT [3]) | Potency (MCC-13) | Potency (MCC-26) | Potency (MKL-1) | Potency (MKL-2) | Potency (UISO) | Potency (WaGa)

C#Cc1cccc(Nc2ncnc3cc(OCCOC)c(OCCO)cc23)c1
active: Potency (CRL-7250) 14.8 µM | Potency (HEK293) 16.6 µM | Potency (NIH3T3) 20.9 µM
inactive: Potency (MCC-13) | Potency (MCC-26)

COc1cc(C)c(C=CC(C)=CC=CC(C)=CC(=O)O)c(C)c1C
inactive: max response (CRL-7250) -4.27% | outcome (HaCat [1]) | outcome (KB-3-1) | max response (NIH3T3) -4.41% | outcome (HACAT [3]) | Potency (MCC-13) | Potency (MCC-26) | Potency (MKL-1) | Potency (UISO) | Potency (WaGa)

CCc1c(O)cc(O)c(C(=O)c2ccc(OCCN3CCOCC3)c(OC)c2)c1CC(=O)N(CCOC)CCOC
inactive: Potency (MCC-13)
active: Potency (CRL-7250) 1.32 µM | Potency (HEK293) 0.833 µM | Potency (NIH3T3) 11.8 µM | Potency (UISO) 1.48 µM

CN(C)CC(=O)N1CCC(c2ccc(NC(=O)c3ncc(C#N)[nH]3)c(C3=CCCCC3)c2)CC1
inactive: outcome (CRL-7250) | max response (HaCat [1]) 3.1% | outcome (HaCat [1]) | max response (KB-3-1) 3.44% and -16.9% | max response (NIH3T3) 0.938% | outcome (HACAT [3]) | Potency (MCC-13) | Potency (MCC-26) | Potency (MKL-2) | Potency (UISO) | Potency (C33A) | Potency (CASKI) | Potency (Es-2) | Potency (HeLa) | Potency (Hek293T [2]) | Potency (JEG-3)
active: Potency (NIH3T3) 0.92 µM

c1coc(CNc2ncnc3nc[nH]c23)c1
inactive: outcome (CRL-7250) | outcome (HaCat [1]) | max response (KB-3-1) -3.01% | max response (NIH3T3) 0.142% | outcome (HACAT [3]) | Potency (HEK293T [4]) | Potency (MCC-13) | Potency (MCC-26) | Potency (MKL-1) | Potency (MKL-2) | Potency (UISO) | Potency (WaGa)

COc1cc(C=CC(=O)CC(=O)C=Cc2ccc(O)c(OC)c2)ccc1O
active: Potency (CRL-7250) 34 µM | Potency (HEK293) 24.1 µM | Potency (KB-3-1) 38.2 µM | Potency (MKL-1) 10.8 µM | Potency (MKL-2) 8.55 µM | Potency (UISO) 21.5 µM | Potency (WaGa) 9.59 µM

Cn1cc(C[C@@H](N)C(=O)O)c2ccccc21
inactive: outcome (HaCat [1]) | max response (KB-3-1) 4.82% | max response (NIH3T3) -2.88% | outcome (HACAT [3]) inactive [at 17.4 µM] | Potency (MCC-13) | Potency (MCC-26) | Potency (MKL-1) | Potency (MKL-2) | Potency (UISO) | Potency (WaGa)
active: Potency (CRL-7250) 5.75 µM
